# Columns and labels:
# Test in all cases: DAPPL (digital affinity profiling via proximity ligation, sequencing); 10 mM Tris-HCl pH 7.5, 50 mM NaCl, 1 mM DTT, 4% glycerol, room temperature, 30 min; GST-TFs on glutathione beads, 16-mer random dsDNA library, 0.1% formaldehyde crosslink after washing; high values mean tight binding
# FLI1 = target: T1, FLI1 (Homo sapiens, UniProt Q01543 1-452); conditions: protein: recombinant; tags: N-terminal GST; dsDNA, one strand shown
# T1 sequence: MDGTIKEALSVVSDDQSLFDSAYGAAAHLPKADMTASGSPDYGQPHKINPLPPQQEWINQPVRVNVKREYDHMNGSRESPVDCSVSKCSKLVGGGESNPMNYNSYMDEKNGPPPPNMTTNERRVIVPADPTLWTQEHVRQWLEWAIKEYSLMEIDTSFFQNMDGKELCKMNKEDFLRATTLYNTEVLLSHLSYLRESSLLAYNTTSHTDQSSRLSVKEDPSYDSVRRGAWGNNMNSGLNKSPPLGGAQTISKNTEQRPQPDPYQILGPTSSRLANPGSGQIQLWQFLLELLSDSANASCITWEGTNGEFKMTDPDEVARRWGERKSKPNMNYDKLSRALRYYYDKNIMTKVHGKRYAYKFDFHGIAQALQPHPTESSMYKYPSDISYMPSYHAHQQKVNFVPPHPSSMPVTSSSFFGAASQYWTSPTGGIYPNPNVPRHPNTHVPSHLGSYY
# Procedure, shortened: (§1)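 Binding signal is defined as a hexamer's read frequency for one factor over its frequency for the tag-only sample. To obtain reads, GST-fused human transcription factors were expressed in yeast, captured on glutathione beads, barcoded with DNA and pooled with that sample. Pools met 200 nmole of a 16-mer random double-stranded DNA library in Tris/NaCl/DTT/glycerol buffer for 30 min at room temperature before washing, 0.1% formaldehyde crosslinking, proximity ligation (BsaI/T4 ligase, 1 h, 37 °C), PCR and Illumina NextSeq500 sequencing.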
# ELK1 = target: T2, ELK1 (Homo sapiens, UniProt P19419 1-428); conditions: protein: recombinant; tags: N-terminal GST; dsDNA, one strand shown
# T2 sequence: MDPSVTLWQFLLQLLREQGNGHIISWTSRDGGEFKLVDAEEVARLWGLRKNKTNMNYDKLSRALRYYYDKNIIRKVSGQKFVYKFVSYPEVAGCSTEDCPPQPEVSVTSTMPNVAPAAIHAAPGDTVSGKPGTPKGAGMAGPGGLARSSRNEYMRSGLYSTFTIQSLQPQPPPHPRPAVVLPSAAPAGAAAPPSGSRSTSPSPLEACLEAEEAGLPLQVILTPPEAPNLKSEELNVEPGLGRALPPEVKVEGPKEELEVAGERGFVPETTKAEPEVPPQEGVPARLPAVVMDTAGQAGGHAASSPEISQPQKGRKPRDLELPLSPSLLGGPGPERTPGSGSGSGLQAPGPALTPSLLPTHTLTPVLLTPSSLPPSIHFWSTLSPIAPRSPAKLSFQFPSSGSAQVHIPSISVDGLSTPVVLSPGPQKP
# Procedure, shortened: as §1
# GABPA = target: T3, GABPA (Homo sapiens, UniProt Q06546 1-454); conditions: protein: recombinant; tags: N-terminal GST; dsDNA, one strand shown
# T3 sequence: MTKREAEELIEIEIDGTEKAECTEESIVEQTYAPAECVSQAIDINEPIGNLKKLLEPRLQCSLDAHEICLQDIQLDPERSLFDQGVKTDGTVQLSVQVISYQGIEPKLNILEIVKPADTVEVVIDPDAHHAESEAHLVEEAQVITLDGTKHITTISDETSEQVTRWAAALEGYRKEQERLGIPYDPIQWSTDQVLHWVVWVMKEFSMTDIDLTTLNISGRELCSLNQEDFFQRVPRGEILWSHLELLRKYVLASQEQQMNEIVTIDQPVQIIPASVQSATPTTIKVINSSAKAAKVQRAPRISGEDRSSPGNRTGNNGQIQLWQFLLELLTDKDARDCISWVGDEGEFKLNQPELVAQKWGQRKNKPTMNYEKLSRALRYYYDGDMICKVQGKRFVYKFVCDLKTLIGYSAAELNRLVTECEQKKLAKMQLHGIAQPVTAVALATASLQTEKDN
# Procedure, shortened: as §1
# ERG = target: T4, ERG (Homo sapiens, UniProt P11308 1-479); conditions: protein: recombinant; tags: N-terminal GST; dsDNA, one strand shown
# T4 sequence: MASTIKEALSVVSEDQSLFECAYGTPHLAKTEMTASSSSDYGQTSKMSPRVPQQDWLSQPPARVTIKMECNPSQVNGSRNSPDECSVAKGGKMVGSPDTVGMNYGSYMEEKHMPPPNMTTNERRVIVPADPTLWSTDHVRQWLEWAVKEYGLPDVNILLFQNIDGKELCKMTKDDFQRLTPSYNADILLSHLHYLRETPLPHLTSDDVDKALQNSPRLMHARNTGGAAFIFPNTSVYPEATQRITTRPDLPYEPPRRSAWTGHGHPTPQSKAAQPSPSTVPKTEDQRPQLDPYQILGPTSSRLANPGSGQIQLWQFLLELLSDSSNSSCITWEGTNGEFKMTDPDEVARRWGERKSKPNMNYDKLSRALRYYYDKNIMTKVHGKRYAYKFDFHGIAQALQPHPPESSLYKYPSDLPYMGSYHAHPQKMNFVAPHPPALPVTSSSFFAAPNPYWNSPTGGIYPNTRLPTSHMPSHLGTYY
# Procedure, shortened: as §1
# ELF1 = ELF1 (Homo sapiens, UniProt P32519 1-619); conditions: protein: recombinant; tags: N-terminal GST; dsDNA, one strand shown
# Procedure, shortened: as §1
# EHF = target: T5, EHF (Homo sapiens, UniProt Q9NZC4 1-300); conditions: protein: recombinant; tags: N-terminal GST; dsDNA, one strand shown
# T5 sequence: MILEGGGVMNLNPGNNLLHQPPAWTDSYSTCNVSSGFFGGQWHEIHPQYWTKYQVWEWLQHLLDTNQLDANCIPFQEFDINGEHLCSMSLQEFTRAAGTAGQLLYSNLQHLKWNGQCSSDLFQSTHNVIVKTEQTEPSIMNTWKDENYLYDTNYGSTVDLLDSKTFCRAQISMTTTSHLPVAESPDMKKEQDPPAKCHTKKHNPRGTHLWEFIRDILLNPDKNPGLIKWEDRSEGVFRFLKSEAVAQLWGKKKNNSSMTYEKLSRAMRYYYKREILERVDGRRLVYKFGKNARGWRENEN
# Procedure, shortened: as §1
# SPI1 = SPI1 (Homo sapiens, UniProt P17947 1-270); conditions: protein: recombinant; tags: N-terminal GST; dsDNA, one strand shown
# Procedure, shortened: as §1
# SPIB = SPIB (Homo sapiens, UniProt Q01892 1-262); conditions: protein: recombinant; tags: N-terminal GST; dsDNA, one strand shown
# Procedure, shortened: as §1
# ELK3 = target: T6, ELK3 (Homo sapiens, UniProt P41970 1-407); conditions: protein: recombinant; tags: N-terminal GST; dsDNA, one strand shown
# T6 sequence: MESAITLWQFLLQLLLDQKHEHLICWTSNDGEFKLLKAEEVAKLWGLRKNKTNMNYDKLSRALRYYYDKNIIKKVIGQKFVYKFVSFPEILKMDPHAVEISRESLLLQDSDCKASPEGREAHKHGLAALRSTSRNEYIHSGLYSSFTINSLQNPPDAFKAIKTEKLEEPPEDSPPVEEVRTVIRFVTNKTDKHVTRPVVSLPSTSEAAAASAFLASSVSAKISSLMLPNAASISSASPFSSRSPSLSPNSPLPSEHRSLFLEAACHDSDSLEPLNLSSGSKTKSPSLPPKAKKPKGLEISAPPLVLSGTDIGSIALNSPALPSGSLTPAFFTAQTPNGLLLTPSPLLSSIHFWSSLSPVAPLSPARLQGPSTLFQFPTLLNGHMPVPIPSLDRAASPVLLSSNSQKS
# Procedure, shortened: as §1
# FEV = target: T7, FEV (Homo sapiens, UniProt Q99581 1-238); conditions: protein: recombinant; tags: N-terminal GST; dsDNA, one strand shown
# T7 sequence: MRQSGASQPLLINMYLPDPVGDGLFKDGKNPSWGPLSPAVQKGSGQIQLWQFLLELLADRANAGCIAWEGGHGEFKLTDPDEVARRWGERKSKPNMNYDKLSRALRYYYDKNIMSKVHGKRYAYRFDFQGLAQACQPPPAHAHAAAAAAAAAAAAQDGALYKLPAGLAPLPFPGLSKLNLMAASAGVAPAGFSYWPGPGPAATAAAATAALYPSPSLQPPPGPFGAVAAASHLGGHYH
# Procedure, shortened: as §1
# ETV5 = ETV5 (Homo sapiens, UniProt P41161 1-510); conditions: protein: recombinant; tags: N-terminal GST; dsDNA, one strand shown
# Procedure, shortened: as §1
# HSF1 = HSF1 (Homo sapiens, UniProt Q00613 1-529); conditions: protein: recombinant; tags: N-terminal GST; chain copies: 3; dsDNA, one strand shown
# Procedure, shortened: as §1
# SPIC = target: T8, SPIC (Homo sapiens, UniProt Q8N5J4 1-248); conditions: protein: recombinant; tags: N-terminal GST; dsDNA, one strand shown
# T8 sequence: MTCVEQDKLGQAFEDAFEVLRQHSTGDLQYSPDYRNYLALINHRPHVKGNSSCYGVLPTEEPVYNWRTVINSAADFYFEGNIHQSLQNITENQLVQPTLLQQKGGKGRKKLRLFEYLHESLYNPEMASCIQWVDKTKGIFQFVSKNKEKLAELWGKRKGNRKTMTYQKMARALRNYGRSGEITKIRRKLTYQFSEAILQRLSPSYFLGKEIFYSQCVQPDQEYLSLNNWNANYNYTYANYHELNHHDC
# Procedure, shortened: as §1
# ELF4 = ELF4 (Homo sapiens, UniProt Q99607 1-663); conditions: protein: recombinant; tags: N-terminal GST; dsDNA, one strand shown
# Procedure, shortened: as §1
# ELK4 = target: T9, ELK4 (Homo sapiens, UniProt P28324-2 1-405); conditions: protein: recombinant; tags: N-terminal GST; dsDNA, one strand shown
# T9 sequence: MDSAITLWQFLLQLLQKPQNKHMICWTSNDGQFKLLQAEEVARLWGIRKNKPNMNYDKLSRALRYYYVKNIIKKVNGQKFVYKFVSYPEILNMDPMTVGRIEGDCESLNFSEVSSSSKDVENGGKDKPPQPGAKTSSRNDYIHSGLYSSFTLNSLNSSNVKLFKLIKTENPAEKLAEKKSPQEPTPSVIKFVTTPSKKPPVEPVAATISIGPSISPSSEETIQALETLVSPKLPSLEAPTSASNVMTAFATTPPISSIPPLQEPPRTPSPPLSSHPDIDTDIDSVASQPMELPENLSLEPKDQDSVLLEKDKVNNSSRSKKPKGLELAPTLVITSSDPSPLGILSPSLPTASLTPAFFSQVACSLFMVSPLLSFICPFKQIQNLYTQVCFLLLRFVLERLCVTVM
# Procedure, shortened: as §1
# ETV2 = target: T10, ETV2 (Homo sapiens, UniProt O00321 1-342); conditions: protein: recombinant; tags: N-terminal GST; dsDNA, one strand shown
# T10 sequence: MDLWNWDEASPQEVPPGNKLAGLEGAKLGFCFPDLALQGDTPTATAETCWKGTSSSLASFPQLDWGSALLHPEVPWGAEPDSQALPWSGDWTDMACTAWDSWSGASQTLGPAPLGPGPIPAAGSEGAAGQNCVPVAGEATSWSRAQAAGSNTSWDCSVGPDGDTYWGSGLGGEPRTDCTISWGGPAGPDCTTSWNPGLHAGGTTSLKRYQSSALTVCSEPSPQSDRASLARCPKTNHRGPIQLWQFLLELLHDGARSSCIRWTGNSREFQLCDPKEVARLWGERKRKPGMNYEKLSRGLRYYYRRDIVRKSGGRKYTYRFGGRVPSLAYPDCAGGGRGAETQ
# Procedure, shortened: as §1
# ELF3 = target: T11, ELF3 (Homo sapiens, UniProt P78545 1-371); conditions: protein: recombinant; tags: N-terminal GST; dsDNA, one strand shown
# T11 sequence: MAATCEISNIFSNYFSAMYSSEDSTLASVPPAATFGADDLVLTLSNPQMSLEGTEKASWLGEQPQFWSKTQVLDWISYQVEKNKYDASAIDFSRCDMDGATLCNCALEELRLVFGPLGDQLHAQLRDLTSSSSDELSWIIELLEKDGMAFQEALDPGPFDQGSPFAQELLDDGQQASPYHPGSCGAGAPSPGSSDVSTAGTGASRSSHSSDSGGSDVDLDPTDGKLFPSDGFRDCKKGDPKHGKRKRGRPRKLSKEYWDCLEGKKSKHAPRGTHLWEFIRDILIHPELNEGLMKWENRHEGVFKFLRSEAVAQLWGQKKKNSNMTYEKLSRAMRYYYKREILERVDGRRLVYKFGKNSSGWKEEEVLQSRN
# Procedure, shortened: as §1
# CRX = CRX (Homo sapiens, UniProt O43186 1-299); conditions: protein: recombinant; tags: N-terminal GST; dsDNA, one strand shown
# Procedure, shortened: as §1
# ETV1 = ETV1 (Homo sapiens, UniProt P50549 1-477); conditions: protein: recombinant; tags: N-terminal GST; dsDNA, one strand shown
# Procedure, shortened: as §1
# Sequence of SPIB (Q01892 whole entry): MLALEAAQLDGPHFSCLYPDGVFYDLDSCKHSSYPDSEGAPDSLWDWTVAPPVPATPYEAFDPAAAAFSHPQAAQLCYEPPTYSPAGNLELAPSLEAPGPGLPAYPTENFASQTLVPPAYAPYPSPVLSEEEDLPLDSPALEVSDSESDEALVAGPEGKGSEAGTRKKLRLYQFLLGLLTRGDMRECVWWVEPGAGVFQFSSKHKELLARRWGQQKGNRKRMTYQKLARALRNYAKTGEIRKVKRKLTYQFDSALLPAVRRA
# Sequence of ELF1 (P32519 whole entry): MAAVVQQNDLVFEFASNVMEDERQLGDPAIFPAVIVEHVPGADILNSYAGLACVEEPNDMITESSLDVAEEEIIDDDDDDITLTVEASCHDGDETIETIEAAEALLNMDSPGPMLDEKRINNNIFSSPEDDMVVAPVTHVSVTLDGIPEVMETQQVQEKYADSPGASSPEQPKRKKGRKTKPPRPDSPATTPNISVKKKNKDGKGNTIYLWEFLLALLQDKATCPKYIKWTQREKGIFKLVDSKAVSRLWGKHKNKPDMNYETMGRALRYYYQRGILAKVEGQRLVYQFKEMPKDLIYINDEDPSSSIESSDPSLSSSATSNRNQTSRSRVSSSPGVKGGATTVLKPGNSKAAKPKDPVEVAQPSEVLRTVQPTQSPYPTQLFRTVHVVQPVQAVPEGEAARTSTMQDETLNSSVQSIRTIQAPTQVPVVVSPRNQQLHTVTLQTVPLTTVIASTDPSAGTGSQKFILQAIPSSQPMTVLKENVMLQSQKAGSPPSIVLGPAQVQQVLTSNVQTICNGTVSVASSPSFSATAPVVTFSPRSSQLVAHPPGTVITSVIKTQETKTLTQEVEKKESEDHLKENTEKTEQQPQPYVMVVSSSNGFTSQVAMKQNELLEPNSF
# Sequence of ETV5 (P41161 whole entry): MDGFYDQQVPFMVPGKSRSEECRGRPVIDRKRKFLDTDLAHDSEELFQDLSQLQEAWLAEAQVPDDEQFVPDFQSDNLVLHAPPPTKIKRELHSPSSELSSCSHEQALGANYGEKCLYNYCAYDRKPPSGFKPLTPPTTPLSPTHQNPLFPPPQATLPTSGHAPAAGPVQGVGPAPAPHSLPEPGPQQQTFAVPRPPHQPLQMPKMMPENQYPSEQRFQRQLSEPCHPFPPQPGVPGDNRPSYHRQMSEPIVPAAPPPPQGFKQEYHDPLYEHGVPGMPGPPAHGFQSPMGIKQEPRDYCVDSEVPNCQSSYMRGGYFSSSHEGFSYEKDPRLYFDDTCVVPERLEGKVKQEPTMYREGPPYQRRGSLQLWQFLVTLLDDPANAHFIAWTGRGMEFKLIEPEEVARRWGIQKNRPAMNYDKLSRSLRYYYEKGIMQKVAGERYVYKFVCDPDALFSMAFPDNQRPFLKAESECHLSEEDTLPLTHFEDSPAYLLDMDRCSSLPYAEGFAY
# Sequence of CRX (O43186 whole entry): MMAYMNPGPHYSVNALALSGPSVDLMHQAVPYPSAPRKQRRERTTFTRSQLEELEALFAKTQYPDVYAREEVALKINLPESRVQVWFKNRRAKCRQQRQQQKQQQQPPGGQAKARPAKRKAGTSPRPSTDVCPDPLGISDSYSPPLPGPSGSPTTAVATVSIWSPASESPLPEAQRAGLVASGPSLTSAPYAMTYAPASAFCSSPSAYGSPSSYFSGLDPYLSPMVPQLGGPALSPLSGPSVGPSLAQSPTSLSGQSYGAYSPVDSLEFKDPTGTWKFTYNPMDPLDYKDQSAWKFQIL
# Sequence of ELF4 (Q99607 whole entry): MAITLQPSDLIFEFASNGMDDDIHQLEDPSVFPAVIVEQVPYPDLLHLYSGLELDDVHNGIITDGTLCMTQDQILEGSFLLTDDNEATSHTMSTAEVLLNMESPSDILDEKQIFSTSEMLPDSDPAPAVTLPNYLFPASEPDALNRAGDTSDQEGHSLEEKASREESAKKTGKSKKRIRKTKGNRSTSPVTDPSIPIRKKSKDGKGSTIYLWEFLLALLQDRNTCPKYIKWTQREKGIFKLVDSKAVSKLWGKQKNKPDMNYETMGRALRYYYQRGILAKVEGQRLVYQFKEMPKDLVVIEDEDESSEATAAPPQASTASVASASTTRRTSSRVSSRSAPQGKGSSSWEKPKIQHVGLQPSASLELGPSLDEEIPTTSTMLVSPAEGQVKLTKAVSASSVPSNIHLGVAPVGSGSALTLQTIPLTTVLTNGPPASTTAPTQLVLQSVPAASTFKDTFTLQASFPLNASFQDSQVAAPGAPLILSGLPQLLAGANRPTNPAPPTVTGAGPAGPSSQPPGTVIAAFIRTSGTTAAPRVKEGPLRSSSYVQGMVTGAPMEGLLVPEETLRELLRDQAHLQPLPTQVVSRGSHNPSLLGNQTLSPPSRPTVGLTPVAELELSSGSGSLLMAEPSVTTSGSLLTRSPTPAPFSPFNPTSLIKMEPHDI
# Sequence of HSF1 (Q00613 whole entry): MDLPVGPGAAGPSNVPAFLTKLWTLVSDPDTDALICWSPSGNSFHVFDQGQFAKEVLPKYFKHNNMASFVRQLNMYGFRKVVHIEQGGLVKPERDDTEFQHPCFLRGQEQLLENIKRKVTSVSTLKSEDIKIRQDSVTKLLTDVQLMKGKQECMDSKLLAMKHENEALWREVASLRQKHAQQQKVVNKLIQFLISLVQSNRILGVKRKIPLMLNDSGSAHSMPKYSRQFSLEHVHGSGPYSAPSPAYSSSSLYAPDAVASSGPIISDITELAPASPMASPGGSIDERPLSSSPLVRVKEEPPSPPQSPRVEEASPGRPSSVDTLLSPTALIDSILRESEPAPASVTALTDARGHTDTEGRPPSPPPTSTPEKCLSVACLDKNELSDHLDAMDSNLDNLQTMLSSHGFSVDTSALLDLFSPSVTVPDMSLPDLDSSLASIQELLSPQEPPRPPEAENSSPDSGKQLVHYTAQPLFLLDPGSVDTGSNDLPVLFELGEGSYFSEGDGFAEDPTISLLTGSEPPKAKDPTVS
# Sequence of ETV1 (P50549 whole entry): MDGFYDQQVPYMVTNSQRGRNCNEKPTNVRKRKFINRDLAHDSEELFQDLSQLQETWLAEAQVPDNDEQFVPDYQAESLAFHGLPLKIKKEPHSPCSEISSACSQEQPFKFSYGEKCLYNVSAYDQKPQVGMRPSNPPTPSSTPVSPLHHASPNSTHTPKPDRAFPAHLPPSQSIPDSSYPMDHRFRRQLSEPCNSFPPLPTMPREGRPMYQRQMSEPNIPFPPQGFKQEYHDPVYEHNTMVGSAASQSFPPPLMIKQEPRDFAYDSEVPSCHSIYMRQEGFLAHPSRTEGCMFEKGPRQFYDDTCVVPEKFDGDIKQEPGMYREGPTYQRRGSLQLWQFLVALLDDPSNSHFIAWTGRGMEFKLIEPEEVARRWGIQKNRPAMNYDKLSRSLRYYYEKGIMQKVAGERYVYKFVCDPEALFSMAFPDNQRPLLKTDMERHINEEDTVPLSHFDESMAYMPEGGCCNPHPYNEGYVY
sequence,measurement,setting,value
ACCTTA,binding signal,FLI1,"1.34 fold enrichment (6-mer frequency, TF over GST control)"
same,binding signal,ELK1,"1.24 fold enrichment (6-mer frequency, TF over GST control)"
same,binding signal,GABPA,"1.19 fold enrichment (6-mer frequency, TF over GST control)"
same,binding signal,ERG,"1.3 fold enrichment (6-mer frequency, TF over GST control)"
same,binding signal,ELF1,"1.2 fold enrichment (6-mer frequency, TF over GST control)"
same,binding signal,EHF,"1.24 fold enrichment (6-mer frequency, TF over GST control)"
same,binding signal,SPI1,"1.24 fold enrichment (6-mer frequency, TF over GST control)"
same,binding signal,SPIB,"1.21 fold enrichment (6-mer frequency, TF over GST control)"
same,binding signal,ELK3,"1.13 fold enrichment (6-mer frequency, TF over GST control)"
same,binding signal,FEV,"1.27 fold enrichment (6-mer frequency, TF over GST control)"
same,binding signal,ETV5,"1.23 fold enrichment (6-mer frequency, TF over GST control)"
same,binding signal,HSF1,"1.19 fold enrichment (6-mer frequency, TF over GST control)"
same,binding signal,SPIC,"1.11 fold enrichment (6-mer frequency, TF over GST control)"
same,binding signal,ELF4,"1.24 fold enrichment (6-mer frequency, TF over GST control)"
same,binding signal,ELK4,"1.32 fold enrichment (6-mer frequency, TF over GST control)"
same,binding signal,ETV2,"1.32 fold enrichment (6-mer frequency, TF over GST control)"
same,binding signal,ELF3,"1.22 fold enrichment (6-mer frequency, TF over GST control)"
same,binding signal,CRX,"1.43 fold enrichment (6-mer frequency, TF over GST control)"
same,binding signal,ETV1,"1.4 fold enrichment (6-mer frequency, TF over GST control)"

# Reference: publication PMC7862700, “An all-to-all approach to the identification of sequence-specific readers for epigenetic DNA modifications on cytosine”
